This is a sample that favours compounds with a hit; in the whole collection about 7.3% have one here.
Vaccinia Venus – inhibitors of vaccinia virus (Venus reporter) | Potency, µM (series often up to 36.5 µM), for the others: at the top dose activity change, negative = inhibition, hits mostly inhibitors | AID 720580 | 330,000 compounds, 0.46% hits | Vaccinia virus Venus reporter expression, fluorescence; calls by dose curve; tested in A549 cells; further: potency means the concentration at half of the fitted maximal effect; nearly all actives have a fitted effect of over 30% in size
HCMV inh – inhibitors of human cytomegalovirus | HFF cells, HCMV-luciferase reporter, 72 h; hits give low values | activity change, negative = inhibition, % at 57.5 µM | 410,000 compounds, 4.5% hits; in the data active means activity change below about -60%; inconclusive means no clear call, values can overlap the other calls; inactive means above about -39%
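Luciferase read-out from HCMV-luciferase-infected HFFs (MOI 1 PFU/cell) 72 h post infection at 37C; compounds added after 16 h cell attachment; activity normalized between buffer-only basal and Salinomycin (10uM) inhibitor controls.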
Vaccinia mCherry – inhibitors of vaccinia virus infection (mCherry reporter signal). Vaccinia virus mCherry reporter infection, fluorescence. Potency, µM (doses to about 36.5 µM), without a hit: at the highest dose activity change, negative = inhibition, actives largely listed as inhibitors. AID 720579. 310,000 compounds, 0.63% hits; calls by dose curve; tested in A549 cells; further: potency means the concentration at half of the fitted maximal effect; nearly all actives have a fitted effect of over 35% in size
HCV inhibitor – HCV inhibition; 340,000 compounds, 3.4% hits; AID 651820; Huh7.5.1 HCVcc-Cre infection, luciferase reporter, 44 h; Potency, µM (top dose mostly 41.8 µM), without a hit: at the top dose activity change, negative = inhibition, actives largely listed as inhibitors; active means well fitted inhibition curve with a large enough effect; inconclusive means small, poorly fitted or top-dose-only effect, or another doubt; inactive means no such curve, though single readings can be large or run the other way; further: potency means the concentration at half of the fitted maximal effect
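Infectious HCV cell culture screen: compound-treated cells (1,000/well, pre-plated 4 h) are infected with HCVcc-Cre at roughly 0.5 moi and grown 44 h. Infection is quantified by luciferase signal after 15 min substrate incubation at room temperature.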
FMDV inh – antivirals against foot and mouth disease virus | Potency, µM (top dose mostly 57.9 µM), inactives show at the highest dose activity change, negative = inhibition, hits mostly inhibitors | AID 1159524 | 410,000 compounds, 1.2% hits | FMDV antiviral cell-based qHTS; calls by dose curve; tested in HEK293T cells; further: read-out not given here; potency means the concentration at half of the fitted maximal effect; nearly all actives have a fitted effect of over 45% in size
Starred values were filed as active, the others as inactive; i = inactive; ? = inconclusive; / = no result shown; ! = a repeat was not active; [ ] = another dose, or the depositor's remark. On the % scale 0 is the no-effect control and ±100 the full control effect.

SMILES | Vaccinia Venus | HCMV inh | Vaccinia mCherry | HCV inhibitor | FMDV inh
COc1cc(CC(NC(C)=O)C(=O)NC2CCN(S(=O)(=O)c3ccc(NC(C)=O)cc3)CC2)cc(OC)c1 (centres undefined) | -12% | -72* | 0% | 7% | 0%
O=C(c1ccco1)N1CCC2(CCCN(C(c3ccccc3)c3ccccc3)C2)CC1 | / | / | / | / | -27%
CCN(CC)CCN(Cc1cc2cc(C)ccc2[nH]c1=O)C(=S)Nc1ccccc1 | -4% | -69* | -4% | ? | -14%
O=C(CNC(=O)c1ccccc1)OCc1cc(=O)n2nc(C3CC3)sc2n1 | 1% | 0 | 8% | / | 2%
C=CCCN1[C@@H](Cc2ccccc2)COc2ccccc2S1(=O)=O | / | -19 | / | / | /
COc1ccc(CN2CCCC(n3cc(C(=O)N4CCCCC4)nn3)C2)c(OC)c1 (centres undefined) | 9% | / | -10% | / | -9%
O=C1OCc2ccc(NC(=O)c3ccccc3C(=O)O)cc21 | / | 11 | / | 2% | -16%
CN(C)c1ccc(-c2nc(NCCc3cnc[nH]3)c3ccccc3n2)cc1 | / | / | / | / | -18%
O=C(OCc1cccnc1)C1=Cc2ccccc2OC1 | -3% | -103* | -5% | 3% | 25%
CN1/C(=C\C=C2/SC(=S)NC2=O)C(C)(C)c2ccccc21 | i | -93* | 125% | ? | ?
Cc1ccc(N2CC(C(=O)OCC(=O)Nc3c(C)cccc3C)CC2=O)cc1 (centres undefined) | -5% | -16 | -21% | / | -21%
O=C1CCC[C@H]2[C@@H](Cc3ccccc3)[C@@H](NS(=O)(=O)c3ccc(Br)cc3)CC[C@]23CCCN13 | / | -17 | / | / | /
O=C(NCC1CCCO1)c1ccc(NC(=O)c2cc(F)c(F)cc2Cl)cc1 (centres undefined) | / | 44 | / | -12% | -7%
O=C1/C(=C/c2cccnc2)SC(=S)N1CCc1ccccc1 | / | -71* | / | 13% | 30%
CCSc1nnc(NC(=O)c2nc(S(=O)(=O)Cc3ccc(F)cc3)ncc2Cl)s1 | -6% | -102* | -14% | ? | 8.9µM*
O=C(C1CC1)N1CCc2cc(Br)cc(S(=O)(=O)Nc3ccc(F)c(F)c3)c21 | -12% | -37 | -14% | / | -55%
COc1ccc(CCNC(=O)C2CC2)cc1 | -10% | -17 | i | 7% | -2%
COc1ccc(N2CCN(S(=O)(=O)c3ccc4oc(=O)c5ncn(C)c5c4c3)CC2)cc1 | -3% | 14 | -9% | / | -5%
Cc1cccc(-n2cc(-c3ccc([N+](=O)[O-])cc3)[nH]c2=S)c1 | -8% | -10 | -10% | 14% | 23%
Clc1ccc2c(c1)nc1n2CCCC1 | -13% | -8 | -4% | 25µM* | 17%
Brc1ccc2nc(-c3ccco3)c(CC3CCCCC3)n2c1 | -1% | 5 | 7% | / | -29%
Nc1cnn(C2OC(CO)C(O)C2O)c(=O)n1 (centres undefined) | 0% | -64* | ? | 13% | -20%
COc1ccc(C(C)n2c(C)c3c(C)nnc(C)c3c2C)cc1 (centres undefined) | ? | -81*! | ? | ? | 0%
C=CCOC(=O)/C(=C\c1ccccc1)NC(=O)c1ccc(C)cc1 | -12% | -67* | -10% | -7% | 69%
CCN(c1ccccc1)S(=O)(=O)c1ccc(OC)c(NC(=O)CNCCc2ccccc2)c1 | -24% | -33 | -11% | 7.1µM* | -22%
SMILES | Vaccinia Venus | HCMV inh | Vaccinia mCherry | HCV inhibitor | FMDV inh
CCOc1ccc(-c2nnn(CC(=O)N3CCCC(C)C3)n2)cc1 (centres undefined) | / | -70* | / | -20% | -8%
Cc1cnn(-c2nc(-c3cccs3)cc(C(F)(F)F)n2)c1 | / | -25 | / | 10µM* | ?
NC(COCc1ccccc1)c1csc(Nc2ncccn2)n1 (centres undefined) | -11% | 31 | i | / | 1%
O=c1[nH]c2ccc(NCc3ccc(-c4cccc(Cl)c4)o3)cc2[nH]1 | -19% | -61* | -24% | / | -16%
CCC(Sc1nncn2c1cc1sccc12)C(=O)Nc1cccc(OC)c1 (centres undefined) | -4% | -40 | -13% | / | -23%
COc1ccccc1C1C=C(c2ccc(Cl)cc2)Nc2nc(-c3ccc(Cl)cc3)nn21 (centres undefined) | -8%[7.34 µM] | -78* | -3%[7.34 µM] | / | -14%
CC(OC(=O)CCN=C1NS(=O)(=O)c2ccccc21)C(=O)Nc1ccc(F)cc1 (centres undefined) | -9% | ? | -18% | ? | -20%
O=C(NCc1cccs1)C1CC(=O)N(Cc2ccccc2)C1 (centres undefined) | -19% | -5 | i | -7% | 2%
COc1cc(/C=N/NC(N)=S)ccc1OCc1ccc(C)cc1 | ? | ? | 11µM* | ? | 21%
COc1cccc(N2CCN(C(=O)CC(C)(C)CC3=NS(=O)(=O)c4ccccc4N3)CC2)c1 | -15% | -72* | -8% | 11µM* | ?
CC(=O)N1c2ccc(S(=O)(=O)NCC3CCC(C(=O)Nc4ccc(C)cn4)CC3)cc2CC1C (centres undefined) | -16% | -62* | -24% | ? | ?
Cc1nn(Cc2ccc(Cl)cc2)c(C)c1NC(=O)c1cc(C(C)C)on1 | -2% | ? | -27% | 11µM* | ?
CC1CCN(c2nc(-c3ccncc3)nc3ccccc23)CC1 | ? | -18 | -17% | 7.1µM* | ?
CCC[C@@H](CN1CCC[C@H]1CN1C(N)=NC[C@H]1C(C)C)N1C[C@@H]([C@H](C)CC)N(CCCC2CCCC2)C1=N | -14% | -18 | i | -61% | -1%
CCCCS(=O)CC(CS(=O)CCCC)OC(=O)c1ccccc1 (centres undefined) | / | 9 | / | 6% | 27%
O=C(c1ccc(N2CCCCC2)c([N+](=O)[O-])c1)N1CCN(S(=O)(=O)c2ccccc2)CC1 | -3% | -19 | -17% | ? | -19%
O=C(Cn1c2ncccc2c(=O)n1-c1ccccc1)NCc1ccccc1Cl | -9%[7.34 µM] | ? | -7%[7.34 µM] | / | -5%
CCOC(=O)c1[nH]c(C)c(CCC(=O)Nc2ccc(C)cc2Cl)c1C | -5% | -6 | -12% | / | -19%
Cc1ccc(C)c(NC(=O)CN(C)C(=O)c2cccc(S(=O)(=O)N3CCN(Cc4ccccc4)CC3)c2)c1 | -16% | ? | -3% | 5.6µM* | 14µM*
CCOC(=O)CCCCN(Cc1ccccc1F)S(=O)(=O)c1ccc(F)c(C(=O)Nc2cc(Cl)cc(Cl)c2)c1 | -7% | 19 | -3% | / | -11%
COc1cc2c(c(OC)c1OC)-c1ccc(O)cc1C(NC(C)=O)CC2 (centres undefined) | ? | -95* | i | 6% | 22%
N#Cc1cc2c(nc1SCC(=O)Nc1cc(Cl)cc(Cl)c1)C1CCN2CC1 | / | 4 | / | -16% | -13%
Cc1ccc(CNC(=O)CN2C(=O)COc3ccccc32)cc1 | -7% | -13 | -7% | / | 35%
CC1Cc2cc(-c3csc(NC(=O)Cc4cccs4)n3)ccc2N1S(C)(=O)=O (centres undefined) | ? | -100* | ? | 6.3µM* | 5.6µM*
